Screening results (PubChem BioAssay)
hgDAF-12 ag – activates the H. glycines DAF-12 receptor ligand-binding domain; activation, % at 6.8 µM; 370,000 tested, 1.8% active; HEK293 GAL4-hgDAF12 UAS-luciferase reporter, agonist luminescence; normalized to butyrate control;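 active = activation above a cutoff set at the mean of all screened compounds plus 3 SD, cut at about 10% in these data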;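 note: 0% = DMSO wells and 100% = sodium butyrate wells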
Wnt act – activates Wnt/beta-catenin signaling in a reporter cell assay | 300,000 tested, 1.2% active | activator, plate reader | activation, % at 9.35 µM | AID 743398; in the data active = activation above about 30%, passing the limit was not always enough; inconclusive = no clear call, values can overlap the other calls;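 note: 0% = neutral control wells and 100% = positive control wells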
ssDAF-12 act – S. stercoralis DAF-12 activation, primary screen | 370,000 tested, 1% active | activation, % at 6.8 µM | HEK293 ssDAF-12/GRIP1 lit1-tk-luc reporter, luminescence; % of 3 µM dafachronic acid response;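 active = activation above the mean over all tested compounds plus 3 SD, cut at about 0.9% in these data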;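 note: 0% = DMSO-only wells and 100% = 3 µM delta7-dafachronic acid wells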
hcDAF12 agonist – activators of H. contortus DAF-12 nuclear receptor; 370,000 tested, 1.4% active; HEK293 hcDAF-12 lit1-tk-luc reporter, luminescence; 0% DMSO, 100% Δ7-dafachronic acid; activation, % at 6.8 µM;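 active = activation above the mean of all tested compounds plus 3 SD, cut at about 5.5% in these data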;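 note: 100% = response to 3 µM Δ7-dafachronic acid high control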
DAX1 StAR inh – inhibitors of DAX1 repression of SF-1 activated StAR promoter; inhibition, % at 6.8 µM; HEK293T StAR-luciferase reporter, SF-1/DAX-1 repression relief; AID 652010; 370,000 tested, 1.1% active;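 active = inhibition above the mean over all tested compounds plus 3 SD, cut at about 3.6% in these data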;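 note: 0% = DAX-1 cells with DMSO and 100% = cells lacking DAX-1 with DMSO; higher inhibition means more luminescence from relief of DAX-1 repression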
esBAF inh – blocks esBAF chromatin remodeling in mouse ES cells; 350,000 tested, 2% active; AID 602393; Bmi1-luciferase knock-in reporter, 24 h; 100% = twice the neutral-well signal; reporter increase, % at 12.5 µM; in the data active = activation above about 40%; inconclusive = no clear call, values can overlap the other calls;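 note: 0% = median of the plate's neutral control wells and 100% = double that signal; a rise in the Bmi1 reporter signal indicates esBAF inhibition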
LXRb hcDAF ctr – counter-screen for hcDAF-12 agonists: agonists of human LXR-beta; activation, % at 6.8 µM; shares compounds with hcDAF12 agonist; 3,400 tested, under 10 active; HEK293 Gal4-LXR tk-luc reporter, luminescence, 24 h; normalized: DMSO 0%, positive control 100%; AID 743027;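 active = mean percent activation of the reporter above a cutoff set as the average over tested compounds plus their standard deviation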
Target sequence (P55055 whole entry, looked up, the tested form may be a part): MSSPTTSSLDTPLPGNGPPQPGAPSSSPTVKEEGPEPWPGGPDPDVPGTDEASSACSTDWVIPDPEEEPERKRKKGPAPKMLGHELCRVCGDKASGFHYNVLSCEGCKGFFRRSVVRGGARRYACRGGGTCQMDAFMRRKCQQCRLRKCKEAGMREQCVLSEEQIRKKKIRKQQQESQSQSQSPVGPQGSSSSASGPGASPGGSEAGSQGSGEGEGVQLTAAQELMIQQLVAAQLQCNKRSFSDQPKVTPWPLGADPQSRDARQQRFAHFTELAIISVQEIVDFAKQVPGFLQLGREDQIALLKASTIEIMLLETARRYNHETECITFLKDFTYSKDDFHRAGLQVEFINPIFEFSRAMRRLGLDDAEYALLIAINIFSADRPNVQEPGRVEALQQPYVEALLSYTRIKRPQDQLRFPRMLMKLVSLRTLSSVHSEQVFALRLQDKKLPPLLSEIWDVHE
hcDAF12 conf – confirmation of H. contortus DAF-12 agonists | AID 743032 | HEK293 hcDAF-12 lit1-tk-luc reporter, luminescence; % of Δ7-dafachronic acid response | 3,400 tested, 61% active | activation, % at 6.8 µM | shares compounds with hcDAF12 agonist;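 active = mean activation across triplicate tests above the threshold derived from the earlier primary screen, cut at about 5.5% in these data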;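 note: 0% = DMSO only wells and 100% = 3 µM Δ7-dafachronic acid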
Active calls of the source: *; ? = inconclusive; · = no result given. Only some compounds are listed: those with a hit (about 4.2% of all), similar ones and a draw of the others.

SMILES | hgDAF-12 ag | Wnt act | ssDAF-12 act | hcDAF12 agonist | DAX1 StAR inh | esBAF inh | LXRb hcDAF ctr | hcDAF12 conf
COc1ccc(C(=O)Nc2ccncc2)c(OC)c1 | 0 | -5 | -1 | -1 | 0 | · | · | ·
COc1ccc(-n2nnnc2SCc2nc3ccccc3s2)cc1 | 9 | · | 1.1* | 8.1* | 1 | 71* | 1 | 11*
Clc1ccc(/C=N/Nc2nnc(Cl)c3ccccc23)cc1 | 6 | 11 | 1.6* | 7.0* | 1 | 90* | 1 | 8.7*
Cc1c(-c2nc(-c3ccc(C(F)(F)F)cc3)no2)n(C)oc1=O | 9 | 3 | 0 | 9.5* | 2 | · | 1 | 7.9*
CCCNC(=O)N1C[C@@H](C)[C@@H](OC)CN(C)C(=O)c2ccc(NC(C)=O)cc2OC[C@@H]1C | · | · | · | · | · | -1 | · | ·
c1coc(-c2cnc3ccccc3n2)c1 | 8 | 14 | 0 | 7.8* | 3 | 3 | 1 | 5.7*
CN(C)C(=O)C[C@@H]1CC[C@@H](NS(=O)(=O)c2ccccc2)[C@@H](CO)O1 | · | · | · | · | · | -1 | · | ·
O=[N+]([O-])c1ccccc1/C=C/C=Nn1c(-c2ccc(F)cc2)n[nH]c1=S | 3 | · | 0 | 6.6* | 0 | · | 0 | 5
N#C[C@@H]1[C@@H](c2ccccc2)[C@@H](CO)N1C(=O)c1ccc2c(c1)OCO2 | · | · | · | · | · | -2 | · | ·
CC(C)NC(=O)Nc1cccc2c1O[C@H](CN(C)C(=O)Nc1cccc3ccccc13)[C@@H](C)CN([C@H](C)CO)C2=O | · | · | · | · | · | -4 | · | ·
CCOc1ccc(Br)cc1CNCCN1CCOCC1 | 0 | -1 | -1 | 13* | 0 | · | 0 | 1
CSc1ccc(C2NN=C(c3ccccc3)S2)cc1 (stereo unspecified) | 15* | -5 | 2.3* | 12* | 4 | · | 2 | 14*
C[C@@H]1CN([C@H](C)CO)C(=O)c2cc(NS(=O)(=O)c3ccc(Cl)cc3)ccc2O[C@H]1CN(C)Cc1ccncc1 | · | · | · | · | · | -1 | · | ·
Cc1ccc(C(=O)NC2CCCCCCC2)c(Cl)c1 | 6 | 7 | 0 | 6.9* | 2 | -65 | 1 | 8.8*
COc1ccc(C(=O)/C=C/Nc2cc(C)ccn2)cc1 | 14* | -1 | 0 | 10* | 2 | · | 2 | 11*
CCCN1C[C@H](C)[C@@H](OC)CN(C)C(=O)c2ccc(NC(=O)CC)cc2OC[C@H]1C | · | · | · | · | · | 1 | · | ·
O=C(NC1CCCCCC1)c1ccc(OCC2CCCO2)cc1 (stereo unspecified) | 7 | 18 | 0 | 9.8* | 2 | · | 1 | 4
CC(=O)c1cccc(N=C2C(=O)Nc3ccccc32)c1 | 2 | 1 | 0 | 6.6* | 1 | · | 0 | 2
CC(=O)c1cccc2c(O)c(C3=Nc4ccccc4C3=O)[nH]c12 | 5 | 40* | 1.2* | 6.6* | 1 | 13 | 1 | 7.1*
Cc1cscc1NC(=O)/C=C/C(=O)O | 1 | 8 | 0 | 6.8* | 0 | -1 | 0 | 1
N/C(=N\OC(=O)c1ccc2ccccc2c1)c1ccccn1 | -11 | -26 | -2 | -2 | 0 | -86 | · | ·
C[C@H](CO)N1C[C@H](C)[C@@H](CN(C)C(=O)CN(C)C)Oc2cc(C#Cc3cccnc3)ccc2S1(=O)=O | · | · | · | · | · | -10 | · | ·
COc1ccccc1NC(=O)CSCc1nc2ccccc2[nH]1 | 2 | · | -1 | 7.0* | 0 | · | 0 | 4
CC(=O)Nc1ccc(N/C=C(\C=O)c2nc3ccccc3o2)cc1 | 1 | -3 | 1.0* | 6.7* | 0 | 4 | 0 | 6.7*
O=C(Nc1ccc(F)cc1)c1nsc(Cl)c1Cl | 11* | · | 2.8* | 9.7* | 2 | 22 | 1 | 11*
